Where “and” joins values, the source holds several entries; their conditions need not be identical. Equal entries are not always repeated. The whole screen tested about 5,500 compounds, of which about 2,000 (36%) were called active. Roughly 18% stayed inconclusive and do not appear here. No stated cut-off is given here; in the data, active means normalized growth mostly below about 0.91 (no sharp cut-off); inconclusive means no clear call, values can overlap the other calls; inactive means mostly above about 0.92. The list shows a part of the results.
Test: chemical genetic growth profiling, strain panel (AID 1159580);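 further: tested at 20 µM; growth read once vehicle control cultures reached saturation at 30 °C; 1 = growth at the plate median or of vehicle wells; lower values mean less growth of the strain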
Conditions: S. cerevisiae deletion strains, growth OD

Measured: normalized growth

NS(=O)(=O)c1cc2c(cc1C(F)(F)F)NCNS2(=O)=O
inactive: locus YAL013W, strain DEP1, active compounds read low 1.03 | locus YAL021C, strain ccr4, active compounds read low 0.995 | locus YAL026C, strain drs2, active compounds read low 1 | locus YAL030W, strain snc1, active compounds read low 0.995 | locus YBL061C, strain skt5, active compounds read low 0.996 | locus YBR009C, strain hhf1, active compounds read low 0.985 | locus YBR021W, strain FUR4, active compounds read low 1 | locus YBR023C, strain chs3, active compounds read low 0.989 | locus YBR171W, strain sec66, active compounds read low 1.01 | locus YBR229C, strain ROT2, active compounds read low 1.02 | locus YBR231C, strain swc5, active compounds read low 0.975 | locus YBR279W, strain paf1, active compounds read low 0.992 | locus YCL011C, strain gbp2, active compounds read low 0.991 | locus YCL016C, strain dcc1, active compounds read low 0.969 | locus YCL029C, strain bik1, active compounds read low 0.997 | locus YCL061C, strain MRC1, active compounds read low 0.997 | locus YCL069W, strain vba3, active compounds read low 1 | locus YCR088W, strain abp1, active compounds read low 0.999 | locus YDL005C, strain med2, active compounds read low 0.99 | locus YDL035C, strain GPR1, active compounds read low 1.03 | locus YDL040C, strain nat1, active compounds read low 0.996 | locus YDL074C, strain BRE1, active compounds read low 1.01 | locus YDL101C, strain DUN1, active compounds read low 1.02 | locus YDL185W, strain tfp1, active compounds read low 0.997 | locus YDL192W, strain arf1, active compounds read low 0.993 | locus YDR001C, strain nth1, active compounds read low 1 | locus YDR069C, strain doa4, active compounds read low 1.01 | locus YDR101C, strain arx1, active compounds read low 1 | locus YDR137W, strain rgp1, active compounds read low 1.01 | locus YDR159W, strain sac3, active compounds read low 0.966 | locus YDR162C, strain NBP2, active compounds read low 1.02 | locus YDR195W, strain ref2 0.994 | locus YDR297W, strain sur2, active compounds read low 1.01 | locus YDR318W, strain mcm21, active compounds read low 0.986 | locus YDR334W, strain swr1, active compounds read low 1.01 | locus YDR335W, strain msn5, active compounds read low 0.999 | locus YDR388W, active compounds read low 0.998 | locus YDR392W, strain spt3, active compounds read low 0.939 | locus YDR502C, strain sam2, active compounds read low 0.988 | locus YEL003W, strain gim4, active compounds read low 1 | locus YEL037C, strain rad23, active compounds read low 1.02 | locus YEL061C, strain CIN8 (second series), active compounds read low 1.01 | locus YEL061C, strain CIN8, active compounds read low 1.02 | locus YER015W, strain faa2, active compounds read low 0.97 | locus YER016W, strain bim1, active compounds read low 1 | locus YER110C, active compounds read low 0.99 | locus YER111C, strain swi4, active compounds read low 1 | locus YER155C, strain BEM2 (second series), active compounds read low 0.98 | locus YER155C, strain BEM2, active compounds read low 1 | locus YER167W, strain BCK2, active compounds read low 1.01 | locus YFR010W, strain ubp6, active compounds read low 1 | locus YGL078C, strain dbp3, active compounds read low 0.983 | locus YGL086W, strain mad1, active compounds read low 0.99 | locus YGL167C, strain pmr1, active compounds read low 0.998 | locus YGL173C, strain kem1, active compounds read low 0.998 | locus YGL227W, strain vid30, active compounds read low 1 | locus YGL240W, strain doc1, active compounds read low 0.965 | locus YGL248W, strain PDE1, active compounds read low 1.02 | locus YGL253W, strain hxk2, active compounds read low 1.01 | locus YGR135W, strain pre9, active compounds read low 0.974 | locus YGR252W, strain gcn5, active compounds read low 0.922 | locus YHR013C, strain ard1, active compounds read low 0.989 | locus YHR027C, strain rpn1, active compounds read low 1.01 | locus YHR030C, strain SLT2, active compounds read low 1.01 and 0.988 | locus YHR079C, strain IRE1 (second series), active compounds read low 0.998 | locus YHR079C, strain IRE1, active compounds read low 0.984 | locus YHR094C, strain hxt1, active compounds read low 0.993 | locus YHR129C, strain ARP1, active compounds read low 1.02 | locus YHR142W, strain chs7, active compounds read low 1.01 | locus YHR200W, strain rpn10, active compounds read low 0.988 | locus YIL066C, strain RNR3, active compounds read low 1.03 | locus YIL073C, strain SPO22, active compounds read low 1.01 | locus YIL125W, strain kgd1, active compounds read low 0.992 | locus YIR030C, strain dcg1, active compounds read low 0.994 | locus YJL092W, strain hpr5, active compounds read low 1 | locus YJL095W, strain BCK1 (second series), active compounds read low 0.997 | locus YJL095W, strain BCK1, active compounds read low 1.03 and 0.978 | locus YJL115W, strain asf1, active compounds read low 1.01 | locus YJL129C, strain trk1, active compounds read low 1.01 | locus YJL134W, strain LCB3, active compounds read low 1.02 | locus YJL154C, strain vps35, active compounds read low 0.993 | locus YJL164C, strain tpk1, active compounds read low 0.992 | locus YJL166W, strain qcr8, active compounds read low 0.993 | locus YJL168C, strain set2, active compounds read low 0.987 | locus YJL187C, strain SWE1 (second series), active compounds read low 1.02 | locus YJL187C, strain SWE1, active compounds read low 0.994 | locus YJR043C, strain POL32, active compounds read low 1.02 | locus YJR066W, strain TOR1, active compounds read low 0.928 | locus YKL009W, strain mrt4, active compounds read low 1 | locus YKL068W, active compounds read low 1 | locus YKL085W, strain MDH1 (second series), active compounds read low 0.999 | locus YKL085W, strain MDH1, active compounds read low 0.999 | locus YKL160W, strain elf1, active compounds read low 0.986 | locus YKL190W, strain CNB1, active compounds read low 1.02 | locus YKR001C, strain vps1, active compounds read low 1.01 | locus YKR026C, strain gcn3, active compounds read low 0.993 | locus YKR091W, strain srl3, active compounds read low 0.993 | locus YLL001W, strain dnm1, active compounds read low 0.98 | locus YLL026W, active compounds read low 0.994 | locus YLL041C, strain sdh2, active compounds read low 0.997 | locus YLR027C, strain aat2, active compounds read low 1.01 | locus YLR039C, strain RIC1, active compounds read low 1.07 | locus YLR058C, strain SHM2, active compounds read low 1.02 | locus YLR102C, strain apc9, active compounds read low 0.985 | locus YLR113W, strain HOG1, active compounds read low 0.991 | locus YLR221C, strain rsa3, active compounds read low 0.974 | locus YLR258W, strain gsy2, active compounds read low 0.992 | locus YLR262C, strain YPT6 (second series), active compounds read low 1 | locus YLR262C, strain YPT6, active compounds read low 1.03 | locus YLR268W, strain sec22, active compounds read low 0.988 | locus YLR320W, strain mms22, active compounds read low 0.988 | locus YLR330W, strain CHS5, active compounds read low 1.02 | locus YLR342W, strain FKS1 (second series), active compounds read low 1.01 | locus YLR342W, strain FKS1, active compounds read low 1 | locus YLR357W, strain rsc2, active compounds read low 0.971 | locus YLR370C, strain arc18, active compounds read low 0.999 | locus YLR371W, strain rom2, active compounds read low 0.979 | locus YLR384C, strain iki3, active compounds read low 0.988 | locus YLR418C, strain cdc73, active compounds read low 0.967 | locus YML016C, strain PPZ1, active compounds read low 1.02 | locus YML032C, strain rad52, active compounds read low 0.985 | locus YML120C, strain ndi1, active compounds read low 0.983 | locus YML124C, strain tub3, active compounds read low 0.988 | locus YMR058W, strain fet3, active compounds read low 1.01 | locus YMR078C, strain ctf18, active compounds read low 0.997 | locus YMR125W, strain sto1, active compounds read low 0.982 | locus YMR129W, active compounds read low 0.999 | locus YMR205C, strain PFK2, active compounds read low 0.982 | locus YMR223W, strain ubp8, active compounds read low 0.986 | locus YMR231W, strain pep5, active compounds read low 0.998 | locus YMR307W, strain GAS1, active compounds read low 1.01 | locus YNL067W, strain RPL9B, active compounds read low 1.02 | locus YNL071W, strain lat1, active compounds read low 1 | locus YNL153C, strain GIM3, active compounds read low 1.01 | locus YNL183C, strain NPR1, active compounds read low 0.96 | locus YNL209W, strain ssb2, active compounds read low 0.986 | locus YNL233W, strain BNI4, active compounds read low 1.02 | locus YNL248C, strain rpa49, active compounds read low 1 | locus YNL250W, strain rad50, active compounds read low 0.996 | locus YNL271C, strain bni1, active compounds read low 0.999 | locus YNL298W, strain CLA4, active compounds read low 0.983 | locus YNL307C, strain MCK1, active compounds read low 0.988 | locus YNL322C, strain KRE1 (second series), active compounds read low 0.99 | locus YNR049C, strain mso1, active compounds read low 0.996 | locus YNR052C, strain pop2, active compounds read low 0.991 | locus YOL012C, strain htz1 0.725 | locus YOL147C, strain pex11, active compounds read low 0.991 | locus YOR001W, strain rrp6, active compounds read low 1.01 | locus YOR061W, strain CKA2, active compounds read low 1.03 | locus YOR069W, strain VPS5, active compounds read low 1.02 | locus YOR070C, strain gyp1, active compounds read low 0.992 | locus YOR080W, strain dia2, active compounds read low 0.99 | locus YOR083W, strain WHI5, active compounds read low 1.04 | locus YOR106W, strain vam3, active compounds read low 0.974 | locus YOR136W, strain idh2, active compounds read low 0.991 | locus YOR144C, strain elg1, active compounds read low 0.991 | locus YOR184W, strain ser1, active compounds read low 0.982 | locus YOR231W, strain MKK1, active compounds read low 0.991 | locus YOR265W, strain rbl2, active compounds read low 0.993 | locus YOR270C, strain vph1, active compounds read low 1.03 | locus YOR290C, strain snf2, active compounds read low 0.935 | locus YOR316C, strain cot1, active compounds read low 0.997 | locus YPL051W, strain arl3, active compounds read low 0.98 | locus YPL055C, strain LGE1, active compounds read low 1.02 | locus YPL078C, strain atp4, active compounds read low 1 | locus YPL106C, strain sse1, active compounds read low 0.966 | locus YPL240C, strain hsp82, active compounds read low 0.994 | locus YPL241C, strain CIN2, active compounds read low 1.02 | locus YPL256C, strain CLN2, active compounds read low 0.976 | locus YPR119W, strain clb2, active compounds read low 0.994 | locus YPR141C, strain kar3, active compounds read low 0.988 | locus YPR163C, strain tif3, active compounds read low 0.995 | locus YPR167C, strain met16, active compounds read low 0.987 | strain wtn01, active compounds read low 0.977
